{"source": "PubChem BioAssay (NCATS)", "note": "Several values for one entry are separate records, joined by “and”; a condition that tells them apart may be missing. Identical values can stand only once. Records with an inconclusive call do not appear. Unmarked numbers belong to inactive results. Activity calls are given as the source filed them.", "data": [{"assay": "qHTS assay for small molecule agonists of the antioxidant response element (ARE) signaling pathway (AID 651741; active means well fitted activation curve with a large enough effect in the signal ratio; the % refers to the signal ratio; further: potency means the concentration at half of the fitted maximal effect; on activation: % of control where 0% means no effect)", "settings": "HepG2 ARE-bla reporter, beta-lactamase FRET ratio, 16 h; series mostly up to 96 µM", "outline": "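HepG2 ARE-bla reporter cells, 2,000/well; 5 h settle at 37 C/5% CO2; compound pin transfer (23 nL, DMSO); 16 h at 37 C; LiveBLAzer B/G FRET substrate, 2 h RT; fluorescence intensity read.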", "values": [{"smiles": "CCCCCCCCCC(=O)O", "Potency": "inactive"}, {"smiles": "O=S(=O)(c1ccccc1)N(CC(F)(F)F)c1ccc(C(O)(C(F)(F)F)C(F)(F)F)cc1", "Potency": "27.3 µM (active)"}, {"smiles": "CN(C)Cc1ccccc1", "Potency": "inactive"}, {"smiles": "CCCCCCCC/C=C\\CCCCCCCC(=O)OC[C@@H](O)[C@H]1OC[C@H](O)[C@H]1O", "Potency": "inactive"}, {"smiles": "COC(C)=O", "Potency": "inactive"}]}, {"assay": "qHTS assay for small molecule activators of the p53 signaling pathway (AID 651743; active means well fitted activation curve with a large enough effect in the signal ratio, not every such curve was filed as active; the % refers to the signal ratio; further: % of control where 0% means no effect)", "settings": "HCT-116 p53RE-bla, beta-lactamase FRET ratio, 16 h; hits give high values", "outline": "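Reporter: beta-lactamase driven by p53 response elements, stably integrated in HCT-116 cells. Cells seeded at 4,000/well, 5 h preincubation, compound (DMSO) 16 h at 37 C; B/G FRET substrate 2 h RT; fluorescence intensity read.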", "values": [{"smiles": "O=C(O)CC(O)(CC(=O)O)C(=O)O", "activation": "-3% and -0.0659% and -0.0181%"}, {"smiles": "CCCCCCCCCC(=O)O", "activation": "-0.571% and 9.23%"}, {"smiles": "O=S(=O)(c1ccccc1)N(CC(F)(F)F)c1ccc(C(O)(C(F)(F)F)C(F)(F)F)cc1", "activation": "23.4%"}, {"smiles": "CN(C)Cc1ccccc1", "activation": "-3.48%"}, {"smiles": "C=Cc1ccccc1", "activation": "-0.864% and -2.45%"}, {"smiles": "CC(=O)S[C@@H]1CC2=CC(=O)CC[C@]2(C)[C@H]2CC[C@@]3(C)[C@@H](CC[C@@]34CCC(=O)O4)[C@H]12", "activation": "29.9%"}, {"smiles": "CCCCCCCC/C=C\\CCCCCCCC(=O)OC[C@@H](O)[C@H]1OC[C@H](O)[C@H]1O", "activation": "1.59%"}]}]}
